Measurements published in PubChem BioAssay (Tox21).
Inconclusive results are not listed. Values without a mark were called inactive. The source made the active and inactive calls. Calls follow the shape of the dose curve; as a rule, active = well fitted cell-killing curve with a large enough effect in the repeat runs; inconclusive = weak or mixed curves, or effect the other way; inactive = flat fitted curve, though single readings scatter.

Assay: cAMP Responsive Elements (CRE) small molecule agonists, cell-based qHTS assay: qHTS cell viability counter screen (AID 2060914); also: nearly all actives have a fitted effect of over 50% in size
Conditions: CRE-bla HEK293T viability, CellTiter-Glo luminescence, 5 h; series mostly up to 92.4 µM; activity change, negative = cytotoxicity: at the top concentration
Summary of the method: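 Cytotoxicity was measured as ATP luminescence (CellTiter-Glo, 30 min at room temperature) in the same wells as the CRE-bla FRET read-out. HEK293T CRE-bla cells had 3 h compound exposure at 37C/5% CO2.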
% is scaled to controls: 0 for no effect and ±100 for the full control effect; potency is read from the fitted curve at half-maximal effect.

Compound | activity change, negative = cytotoxicity | Potency
COC(=O)c1cc(C(=O)OC)cc(S(=O)(=O)O)c1 | -11.9% | 
C=CC/C=C/C/C=C/C/C=C/C | 0.368% | 
O=S(=O)(O)CCS |  | inactive
N#CCc1ccc(Cl)cc1Cl | 4.98% | 
Cc1nc2ccc(CN(C)c3ccc(C(=O)N[C@@H](CCC(=O)O)C(=O)O)s3)cc2c(=O)[nH]1 | -0.404% [at 42.5 µM] | 
O=C1C(N(CO)C(=O)NCO)N(CO)C(=O)N1CO (stereo not given) |  | inactive
CC(Cc1ccccc1)(NC(=O)CN)c1ccccc1 (stereo not given) | 21.1% [at 42.5 µM] | 
C=C1CC[C@H](O)C/C1=C\C=C1/CCC[C@]2(C)[C@@H]([C@H](C)CCCC(C)C)CC[C@@H]12 | 0.614% | 
NC(=O)c1cccnc1 | 1.77% | 
O=C(Nc1ccc(Oc2ccc(Cl)cc2)c(Cl)c1)c1cc(I)cc(I)c1O | -8.99% [at 42.5 µM] | 
CCCCCCCCCCCC | -3.99% | 
CCc1cc(Cc2cc(CC)c(N)c(CC)c2)cc(CC)c1N | -5.47% | 
CCc1cc(Cc2cc(CC)cc(C(C)(C)C)c2O)c(O)c(C(C)(C)C)c1 | -12.5% | 
COC(=O)c1ccc(C(=O)O)cc1 | -0.792% | 
COc1ccc2cc1Oc1cc3c(cc1OC)CC[N+](C)(C)[C@H]3Cc1ccc(cc1)Oc1c(OC)c(OC)cc3c1[C@@H](C2)[N+](C)(C)CC3 | -3.38% [at 42.5 µM] | 
NC(=Nc1ccccc1)Nc1ccccc1 | 3.84% [at 42.5 µM] | 
CCCCCCCCCCCCOCCOCCOCCOCCOCCOCCOCCOCCOCCO |  | 29.8 µM (active)
CC(CCl)OC(C)CCl (stereo not given) | 6.52% | 
CCN(CC)c1ccc(C(=C2C=CC(=[N+](CC)CC)C=C2)c2cc(S(=O)(=O)O)ccc2S(=O)(=O)[O-])cc1 | -13.7% [at 42.5 µM] | 
O=[N+]([O-])c1ccc(O/N=C/c2cc(Br)c(O)c(Br)c2)c([N+](=O)[O-])c1 | -0.349% | 

Compound | activity change, negative = cytotoxicity | Potency
CCOC(=O)c1ccc(OC(=O)CCCCCN=C(N)N)cc1 | -0.626% [at 42.5 µM] | 
Nc1ccc2c(S(=O)(=O)O)cccc2c1S(=O)(=O)O | 0.948% [at 42.5 µM] | 
CCOC(=O)n1ccn(C)c1=S | 1.58% | 
O=c1[nH]nc(-c2ccc([N+](=O)[O-])o2)o1 | 1.54% | 
Cn1cccc1 | -0.8% | 
COCC(C)N (stereo not given) |  | inactive
CCCCCCOC(=O)C(C)C | -1.83% | 
CC(C)NCC(O)COc1cccc2ccccc12 (stereo not given) |  | inactive
NC(CO)C(=O)NNCc1ccc(O)c(O)c1O (stereo not given) | 6.77% [at 42.5 µM] | 
CCCCCCCC(=O)Oc1c(Br)cc(C#N)cc1Br | -16% | 
O=C1Cc2ccccc2N1c1c(Cl)cccc1Cl | 0.902% | 
CN(C)CCCN1c2ccccc2CCc2ccc(Cl)cc21 |  | inactive
CC1CCC(C(C)(C)S)C(=O)C1 (stereo not given) | 0.901% | 
C=CCCCCCCCCCCCC | -7.96% | 
CC[C@H](C)COC(=O)/C=C/c1ccc(N=Cc2ccc(OC)cc2)cc1 | -26% | 
CC(=O)c1ccc(OCC(=O)N2CCCCC2)cc1 | 6.82% [at 42.5 µM] | 
CCN(CC)C(=S)SSC(=S)N(CC)CC |  | inactive
CCCCCCCCCCCCCCCO |  | inactive
C[n+]1ccn(Cc2ccccc2)c1 | -12.2% | 
CCC(=O)c1cccc(Cl)c1 | -1.96% | 
